Where “and” joins values, the source holds several entries; their conditions need not be identical. Equal values may be shown once. A structure can be active in one record and inactive in another. Calls of active or inactive are those of the source. Where a call stands in place of a potency, no number is given. Unless noted, calls come from the whole dose curve.
How the values were obtained:
[1] = qHTS assay to identify small molecule antagonists of the thyroid receptor (TR) signaling pathway - cell viability counter screen (AID 743064; active = well fitted curve in the direction sought with a large enough effect in the repeat runs; inconclusive = weak or mixed curves; inactive = no such curve, though single readings can be large; an effect the other way counts as inactive or inconclusive; note: nearly all actives have a fitted effect of over 50% in size)
How it was run: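 Rat GH3 pituitary tumor cells stably expressing two TR response elements driving luciferase were plated, rested 4 h, then dosed with library compounds and T3 (1 nM final). After 23.5 h at 37 °C, CellTiter-Fluor was added for 30 min and fluorescence recorded.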

[2] = test system: thyroid hormone receptor (rat, GH3 cells); assay: qHTS assay to identify small molecule agonists of the thyroid receptor (TR) signaling pathway (AID 743066)
[3] = qHTS assay to identify small molecule antagonists of the estrogen receptor alpha (ER-alpha) signaling pathway - cell viability counter screen (AID 743074); note: nearly all actives have a fitted effect of over 45% in size
[4] = biological target: Estrogen receptor (Homo sapiens) (UniProt P03372); assay: qHTS assay to identify small molecule agonists of the estrogen receptor alpha (ER-alpha) signaling pathway (AID 743075); note: potency is the fitted concentration of half-maximal effect
Estrogen receptor (Homo sapiens), sequence (P03372 whole entry, looked up): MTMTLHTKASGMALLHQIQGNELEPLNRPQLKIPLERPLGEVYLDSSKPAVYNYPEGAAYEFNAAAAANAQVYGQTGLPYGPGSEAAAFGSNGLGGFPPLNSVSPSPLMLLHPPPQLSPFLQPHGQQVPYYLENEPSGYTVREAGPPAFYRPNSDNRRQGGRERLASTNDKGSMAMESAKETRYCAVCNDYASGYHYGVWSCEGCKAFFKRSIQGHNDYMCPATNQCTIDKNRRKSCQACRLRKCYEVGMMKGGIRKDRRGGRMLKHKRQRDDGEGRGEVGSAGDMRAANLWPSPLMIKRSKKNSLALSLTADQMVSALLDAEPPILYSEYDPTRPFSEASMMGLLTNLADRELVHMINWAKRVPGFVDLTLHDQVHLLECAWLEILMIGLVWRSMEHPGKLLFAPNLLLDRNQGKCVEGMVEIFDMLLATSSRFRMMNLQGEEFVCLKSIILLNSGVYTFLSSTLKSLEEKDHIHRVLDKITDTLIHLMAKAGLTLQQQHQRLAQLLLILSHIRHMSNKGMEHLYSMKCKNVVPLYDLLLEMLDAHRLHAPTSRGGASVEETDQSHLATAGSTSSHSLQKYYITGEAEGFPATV

[5] = biological target: Estrogen receptor (Homo sapiens) (UniProt P03372); assay: qHTS assay to identify small molecule agonists of the estrogen receptor alpha (ER-alpha) signaling pathway using the BG1 cell line (AID 743079; active = well fitted curve in the direction sought with a large enough effect in the repeat runs; inconclusive = weak or mixed curves; inactive = no such curve, though single readings can be large; an effect the other way counts as inactive or inconclusive; note: nearly all actives have a fitted effect of over 20% in size; note: potency is the fitted concentration of half-maximal effect); conditions: BG1Luc4E2 cells, ERE-luciferase agonist, 22 h
[6] = qHTS assay to identify small molecule antagonists of the estrogen receptor alpha (ER-alpha) signaling pathway using the BG1 cell line (AID 743080);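 note: BG1 cells stimulated with 17beta-estradiol alongside compound; nearly all actives have a fitted effect of over 25% in size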; note: potency is the fitted concentration of half-maximal effect
How it was run: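 BG1-Luc-4E2 cells (endogenous full-length ER-alpha, stable 4×ERE-luciferase) were starved 5 days in phenol-red-free medium with 10% charcoal-stripped FBS, plated 24 h, then given compound plus 17beta-estradiol for 21.5 h at 37 C; ONE-Glo luminescence read after 30 min.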

[7] = qHTS assay to identify small molecule antagonists of the estrogen receptor alpha (ER-alpha) signaling pathway using the BG1 cell line - cell viability counter screen (AID 743081; active = well fitted curve in the direction sought with a large enough effect in the repeat runs; inconclusive = weak or mixed curves; inactive = no such curve, though single readings can be large; an effect the other way counts as inactive or inconclusive;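 note: compound given together with 17beta-estradiol as the ER stimulus; nearly all actives have a fitted effect of over 45% in size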)
Aromatase (Homo sapiens) = Aromatase (Homo sapiens) (UniProt P11511); assay: qHTS assay to identify aromatase inhibitors (AID 743083; active = well fitted curve in the direction sought with a large enough effect in the repeat runs; inconclusive = weak or mixed curves; inactive = no such curve, though single readings can be large; an effect the other way counts as inactive or inconclusive; note: nearly all actives have a fitted effect of over 55% in size; note: potency is the fitted concentration of half-maximal effect)
Aromatase (Homo sapiens), sequence (P11511 whole entry, looked up): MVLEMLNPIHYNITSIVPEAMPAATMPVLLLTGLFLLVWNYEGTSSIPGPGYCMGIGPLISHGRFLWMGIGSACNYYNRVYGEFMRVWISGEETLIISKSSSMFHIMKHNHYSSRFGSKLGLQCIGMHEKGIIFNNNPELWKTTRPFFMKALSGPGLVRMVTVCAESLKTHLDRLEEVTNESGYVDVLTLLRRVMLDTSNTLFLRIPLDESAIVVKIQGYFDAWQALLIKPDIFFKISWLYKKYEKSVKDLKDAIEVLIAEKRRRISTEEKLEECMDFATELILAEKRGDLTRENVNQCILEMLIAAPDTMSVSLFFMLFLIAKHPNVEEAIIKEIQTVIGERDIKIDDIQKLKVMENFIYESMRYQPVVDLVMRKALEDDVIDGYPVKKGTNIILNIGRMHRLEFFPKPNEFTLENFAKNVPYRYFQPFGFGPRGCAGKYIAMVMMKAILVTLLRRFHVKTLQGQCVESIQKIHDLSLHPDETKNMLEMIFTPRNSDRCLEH

[8] = biological target: Estrogen receptor (Homo sapiens) (UniProt P03372); assay: qHTS assay to identify small molecule antagonists of the estrogen receptor alpha (ER-alpha) signaling pathway (AID 743069; active = well fitted curve in the direction sought with a large enough effect in the signal ratio in the repeat runs, not every such curve was filed as active; inconclusive = weak or mixed curves, or effect the other way; inactive = no such curve, though single readings can be large or run the other way; the % refers to the signal ratio; note: potency is the fitted concentration of half-maximal effect)
How it was run: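 In this cell-based reporter format, GripTite HEK293 cells harbouring ER-alpha-UAS-bla were grown overnight with 2% charcoal-stripped FBS, dosed with DMSO-dissolved compounds, then challenged with 17beta-estradiol. After 18 hr at 37C, beta-lactamase activity was detected by FRET fluorescence.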

[9] = qHTS assay to identify small molecule antagonists of the thyroid receptor (TR) signaling pathway (AID 743065; active = well fitted curve in the direction sought with a large enough effect in the repeat runs; inconclusive = weak or mixed curves; inactive = no such curve, though single readings can be large; an effect the other way counts as inactive or inconclusive; note: nearly all actives have a fitted effect of over 55% in size)
How it was run: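 GH3.TRE-Luc rat pituitary cells (two TREs driving luciferase) were dosed with compound, then stimulated with 1 nM T3 (final) for 23.5 h at 37 C. ONE-Glo luminescence was the read-out, with CellTiter-Fluor fluorescence as the cytotoxicity counter-screen.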

Compound | Potency [1] | Potency [2] | outcome [3] | Potency [4] | activation ([5]; at 70.3 µM (top of the series)) | Potency [6] | Potency [7] | Potency (Aromatase (Homo sapiens)) | Potency [8] | activation ([5]; at 95 µM (top of the series)) | Potency [5] | activation ([5]; at 260 µM (top of the series)) | Potency [9]
O=[N+]([O-])c1ccc2c3c(cccc13)CC2 | inactive | inactive | inactive | inactive | -4.67% (inactive) | inactive | inactive | inactive |  |  |  |  | 
O=[N+]([O-])c1cccc2c([N+](=O)[O-])cccc12 | inactive | inactive | inactive |  |  |  | inactive | inactive |  |  |  |  | 
CCOC(=O)/C=C(C)/C=C/C[C@@H](C)CCCC(C)C | inactive |  | inactive | inactive | 19.2% (inactive) and -9.9% (inactive) | inactive | inactive | inactive | inactive and 24.5 µM [inhibitor] (active) |  |  |  | 
O=S(=O)(O)C(F)(F)C(F)(F)C(F)(F)C(F)(F)C(F)(F)C(F)(F)F | inactive | inactive |  | inactive | -0.729% (inactive) | inactive | inactive | inactive | inactive |  |  |  | 
CC(C)(C)C(=O)C(Oc1ccc(Cl)cc1)n1cncn1 (configuration not stated) | inactive | inactive | inactive |  |  |  | inactive | 54400 nM (active) |  |  |  |  | 
COC(=O)C1=CCCN(C)C1 | inactive |  | inactive | inactive | 0.989% (inactive) | inactive | inactive | inactive | inactive |  |  |  | 
O=C(Cc1ccccc1)OCc1ccccc1 | inactive | inactive | inactive | inactive |  | inactive | inactive | inactive |  | 2.04% (inactive) |  |  | 
CCN(CC)C(=O)[C@@H]1C=C2c3cccc4[nH]cc(c34)C[C@H]2N(C)C1 | inactive | inactive | inactive | inactive and 8.49 µM [inconclusive] (active) |  | inactive |  | inactive |  |  | 944 nM (active) | -12% (inactive) | 
Cc1coc2c1CCC(C)C2 (configuration not stated) | inactive | inactive | inactive | inactive |  | inactive | inactive | inactive | inactive |  |  |  | 
Nc1n[nH]c(N)n1 | inactive | inactive | inactive |  |  |  | inactive | inactive |  |  |  |  | 
CCc1cc2c(s1)-n1c(C)nnc1CN=C2c1ccccc1Cl | inactive | inactive | inactive | inactive |  | 11900 nM (active) |  | inactive |  |  |  |  | 
CCOC(=O)CP(=O)(OCC)OCC | inactive | inactive | inactive | inactive |  | inactive | inactive | inactive | inactive |  |  |  | 
CN1CCN(C(=O)O[C@H]2c3nccnc3C(=O)N2c2ccc(Cl)cn2)CC1 | inactive | inactive | inactive |  |  |  | inactive | inactive |  |  |  |  | 
C#C[C@]1(O)C=C[C@H]2[C@@H]3CCC4=CC(=O)CC[C@@H]4[C@H]3CC[C@@]21CC |  | inactive | inactive | 535 nM [inconclusive] (active) |  | inactive | inactive | inactive |  |  | 168 nM (active) |  | 
N#CCCC#N |  | inactive | inactive | inactive | -3.68% (inactive) | inactive | inactive | inactive | inactive |  |  |  | 
O=c1oc2ccccc2c(O)c1C1CCCc2ccccc21 (configuration not stated) |  | inactive | inactive | inactive | -13.4% (inactive) | inactive | inactive | inactive | inactive |  |  |  | 
COP(N)(=S)Oc1ccccc1C(=O)OC(C)C (configuration not stated) |  | inactive | inactive | inactive |  | inactive | inactive | inactive | inactive |  |  |  | inactive
CN1C[C@@H](NS(=O)(=O)N(C)C)C[C@@H]2c3cccc4c3c(cn4C)C[C@H]21 |  | inactive | inactive |  |  |  | inactive |  |  |  |  |  | inactive
Nc1ccccc1Cl |  | inactive | inactive | inactive | -8.6% (inactive) | inactive | inactive | inactive | inactive |  |  |  | inactive
CC(C)CC#N | inactive |  | inactive | inactive |  |  | inactive | inactive | inactive | 6.55% (inactive) |  |  | 
Cc1cc(C)nc(Nc2ccccc2)n1 |  | inactive | inactive | inactive |  |  | inactive | inactive | inactive |  |  |  | inactive
CC(C)CC(N(C)C)C1(c2ccc(Cl)cc2)CCC1 (configuration not stated) |  | inactive | inactive |  |  |  | inactive | inactive |  |  |  |  | 
